Laboratory results from PubChem BioAssay AID540336 (Broad Institute, 2011).
In all, about 330,000 compounds went through this assay and about 520 (0.16%) were called active.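 Rule for the calls: active = inhibition of at least 50% in every replicate; inconclusive = best replicate reaches 50% inhibition but some replicates fall short; inactive = the rest.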 The full list was thinned out, with actives kept by preference.

Biological target: Histone acetyltransferase RTT109 (Candida albicans (strain SC5314 / ATCC MYA-2876)) (UniProt Q5AAJ8)
Assay: inhibitors of C. albicans Rtt109/Vps75 HAT, primary screen, biochemical, ThioGlo CoA-SH fluorescence, plate reader (AID 540336)
Conditions: purified Rtt109/Vps75, ThioGlo CoA-SH fluorescence, 4 h; at 34.9 µM; hits give high values

Sequence of Histone acetyltransferase RTT109 (Candida albicans (strain SC5314 / ATCC MYA-2876)) (Q5AAJ8 whole entry, looked up): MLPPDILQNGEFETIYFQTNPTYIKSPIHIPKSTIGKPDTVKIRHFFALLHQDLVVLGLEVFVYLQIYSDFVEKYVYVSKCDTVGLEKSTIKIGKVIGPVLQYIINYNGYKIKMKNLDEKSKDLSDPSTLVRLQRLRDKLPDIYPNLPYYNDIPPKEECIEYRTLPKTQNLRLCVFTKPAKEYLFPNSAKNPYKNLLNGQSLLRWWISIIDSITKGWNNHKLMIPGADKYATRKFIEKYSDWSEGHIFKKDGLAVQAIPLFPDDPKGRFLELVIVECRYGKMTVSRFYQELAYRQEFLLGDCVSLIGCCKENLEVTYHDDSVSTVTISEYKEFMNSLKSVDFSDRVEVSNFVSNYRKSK

| SMILES | inhibition |
| --- | --- |
| O=C(c1ccccc1)C(O)(CN1CCCCC1)c1ccccc1 (stereo not given) | -0.455% (inactive) |
| CC(=O)OC1C2(CC3N4C(=O)C5(CO)SSC4(CC31O)C(=O)N5C)OC(C)C(C)(C)C2=O (stereo not given) | -1.66% (inactive) |
| CCCCCCCCCCCCn1ccc(=N)cc1 | 64.2% (active) |
| CCC(C)(O)C(=O)OC1C(=O)OC2CC3C(C)=CC(=O)C(O)C3(C)C3C4(O)OCC23C1C(C)C4O (stereo not given) | 11.1% (inactive) |
| COC1C(O)C(C)OC(OC2CCC3(C=O)C(CCC4C3CCC3(C)C(C5=CC(=O)OC5)CCC43O)C2)C1O (stereo not given) | 9.01% (inactive) |
